Consider 23 compounds from PubChem BioAssay (Tox21).

Inconclusive results are not listed. Where a call stands in place of a potency, no number is given. Active and inactive are the calls of the source. The call rests on the fitted dose curve; in most records, active means well fitted inhibition curve with a large enough effect in the repeat runs; inconclusive means weak or mixed curves, or effect the other way; inactive means no such curve, though single readings can be large or run the other way.
Potency means the concentration at half of the fitted maximal effect.

This experiment deals with Nuclear receptor ROR-gamma (Homo sapiens) (UniProt P51449). The experiment can be described thus: qHTS assay to identify small molecule antagonists of the retinoid-related orphan receptor gamma (ROR-gamma) signaling pathway (AID 1159521; further: nearly all actives have a fitted effect of over 50% in size). To be noted: Tet-on RORgamma CHO cells, RORE-luciferase, 16 h; series mostly up to 92.4 µM. In outline:
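Inducible-expression reporter assay: doxycycline (1 uM final) switched on RORγ in CHO cells bearing a ROR response element-luciferase construct, with test compounds present from 2 h beforehand. Decreased luminescence after 16 h defined antagonist activity.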
On the technique in general: Quantitative high-throughput screening tests each substance at several concentrations.
`NC(=O)c1cc([N+](=O)[O-])cc([N+](=O)[O-])c1`: the Potency result was “inactive”.
As for `O=NN1CCCCC1`, the entry is “inactive”.
As for `CCCCc1ccc(O)cc1`, the entry is “inactive”; as for `CC(Oc1ccc(Oc2ncc(C(F)(F)F)cc2Cl)cc1)C(=O)O` (stereo not drawn), 27.3 µM (active).
For `CC(CC(C#N)(c1ccccc1)c1ccccc1)N(C)C` (stereo not drawn) the value was “inactive”; for `OCCBr`, “inactive”; for `OC(Cn1cncn1)(c1ccc(F)cc1)c1ccccc1F` (stereo not drawn), “inactive”.
On to `CCCCOC(=O)c1ccccc1C(=O)O`, for which the Potency result is “inactive”.
As for `N#Cc1c(Cl)cccc1Cl`, the entry is “inactive”.
For `CC(=O)Nc1cc([As](=O)(O)O)ccc1O` the value was “inactive”.
Take `COP(N)(=S)Oc1ccccc1C(=O)OC(C)C` (stereo not drawn): the Potency entry was “inactive”.
In the case of `CC1CCC(=O)O1` (stereo not drawn), the Potency entry was “inactive”.
As for `CC(COc1ccc(Oc2ccccc2)cc1)Oc1ccccn1` (stereo not drawn), the entry is “inactive”; as for `CNC(=O)Oc1ccc(N(C)C)c(C)c1`, “inactive”.
As for `CCOC(=O)C(c1c(O)c2ccccc2oc1=O)c1c(O)c2ccccc2oc1=O`, the entry is “inactive”; as for `COCC(=O)N(c1c(C)cccc1C)N1CCOC1=O`, “inactive”; as for `Cc1ncc2n1-c1ccc(Cl)cc1C(c1ccccc1F)=NC2`, “inactive”.
As for `O=CNC(N1CCN(C(NC=O)C(Cl)(Cl)Cl)CC1)C(Cl)(Cl)Cl` (stereo not drawn), the entry is “inactive”; as for `CCOC(=O)CP(=O)(OCC)OCC`, “inactive”.
In the case of `O=C(Nc1ccccc1)N(Cc1ccc(Cl)cc1)C1CCCC1`, the Potency was 61.1 µM (active).
Turning to `C[C@@H]1CN(C2CCC(C#N)(c3ccc(F)cc3)CC2)CC[C@]1(C(=O)O)c1ccccc1` (stereo partly drawn), the Potency result was “inactive”.
As for `CN/C(=N\[N+](=O)[O-])NCC1CCOC1` (stereo not drawn), the entry is “inactive”; as for `CN1CCN(C(=O)O[C@H]2c3nccnc3C(=O)N2c2ccc(Cl)cn2)CC1`, “inactive”.
